# Measurements reported in PubChem BioAssay.
# Where “and” joins values, the source holds several entries; their conditions need not be identical. Equal entries are not always repeated. Calls of active or inactive are those of the source. Unless noted, no rule for the calls is given here.
# Assays:
# [1] = tested on: Hepatitis C virus NS3 helicase; experiment: HCV NS3 helicase inhibitors, primary screen, biochemical, fluorescence polarization, LOPAC1280 library (AID 687035; in the data active = inhibition above about 37%); conditions: Purified HCV NS3 helicase, Cy5-dT15 ssDNA binding fluorescence polarization; stronger effect = higher value; concentration not given here
# [2] = Cy5 fluorescence quenching or enhancement artefacts, artefact control for HCV NS3 helicase inhibitor project, biochemical, LOPAC1280 (AID 687037); conditions: Cy5-DNA-NS3h complex fluorescence interference counterscreen
# [3] = stimulators of nuclear beta-catenin in C2C12, primary screen, imaging, WNT3A-conditioned medium, mouse C2C12, NPC library (AID 1117326; in the data active = nuclear beta-catenin stimulation mostly above about 4.2%, no sharp cut-off; inactive = mostly below about 10%); conditions: stronger effect = higher value
# [4] = stimulators of insulin release from INS-1E, primary screen, cell-based, 5 mM glucose, NPC library (AID 1117329;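 active = compound raises insulin release from rat beta cells at 5 mM glucose, no numeric limit stated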); conditions: rat INS-1E insulin secretion, at 10 µM, stronger effect = higher value
# [5] = growth inhibition of GSK3B-pretreated HCT116 cells – cell-based, CellTiter-Glo, 0.2 to 20 µM (AID 1117336;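 active = compounds lowering colon cancer cell viability after pretreatment blocking the GSK3B kinase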); conditions: HCT116 viability after GSK3B inhibitor, at 20 µM, stronger effect = higher value
# [6] = inhibition of endothelial tube formation, primary screen, imaging, VEGF stimulated, CD31 staining, tube area, NPC library (AID 1117340;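 active = compound that reduces growth-factor-driven endothelial tube area in a mixed cell culture, no cutoff stated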); conditions: VEGF-stimulated ADSC/ECFC co-culture, at 10 µM, stronger effect = higher value
# [7] = glucagon-like peptide 1 release enhancers, primary assay, NCI-H716 cell line, NPC library (AID 1117341;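 active = compound raises GLP1 secretion from the human gut endocrine cells, with no numeric limit stated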); conditions: NCI-H716 cells, at 10 µM, stronger effect = higher value
# [8] = HCT116 colon cancer cell growth inhibition, primary screen, CellTiter-Glo luminescence, NPC library (AID 1117342;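 active = compounds that lower survival of HCT116 colon cancer cells in the luminescence readout, no numeric limit stated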); conditions: at 20 µM (top of the series)
# [9] = CellTiter-Glo luminescent readout of SW480 viability loss, NPC library primary (AID 1117343;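 active = compounds that lower viability of the colon cancer cells in the luminescence readout, with no numeric limit stated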); conditions: CellTiter-Glo luminescence; at 20 µM (top of the series)
# [10] = decreased DLD-1 cellular survival, CellTiter-Glo luminescent readout, NPC compound collection, primary HTS (AID 1117346;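 active = compounds that lower survival of DLD-1 colon cancer cells in the luminescence readout, no cutoff given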); conditions: DLD-1 viability, CellTiter-Glo luminescence; at 20 µM (top of the series)
# [11] = Cy5 fluorescence interference with SSB-bound oligo, artefact control for HCV NS3 helicase inhibitor project, biochemical, NIH Clinical Collection, E. coli SSB (AID 743268)
# [12] = tested on: Hepatitis C virus NS3 helicase; experiment: HCV NS3 helicase inhibitors, primary screen, biochemical, fluorescence polarization, NIH Clinical Collection (AID 743270); conditions: NS3 helicase binding to Cy5-dT15 DNA, stronger effect = higher value, concentration not given here
# [13] = molecular target: Single-stranded DNA-binding protein (Escherichia coli (strain K12)) (UniProt P0AGE0); experiment: E. coli SSB displacement from DNA, counter-screen for HCV NS3 helicase inhibitor project, biochemical, fluorescence polarization, NIH Clinical Collection (AID 743271; in the data active = inhibition above about 28%); conditions: stronger effect = higher value, concentration not given here
# [14] = fluorescence interference in NS3h assay format, artefact control for HCV NS3 helicase inhibitor project, biochemical, NIH Clinical Collection (AID 743272); conditions: fluorescence interference counterscreen, stronger effect = lower value;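 also: HCV NS3 helicase with a Cy5 labelled single stranded DNA probe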
# [15] = tested on: Neuropilin-2 / VEGF-C interaction (human); experiment: inhibitors of NRP2–VEGF-C binding, biochemical, microplate binding format, z-score (AID 743281); conditions: microplate NRP2/VEGF-C binding assay; stronger effect = lower value
# [16] = liver-stage malaria parasite growth inhibition, primary screen, cell-based, HepG2, luciferase luminescence, HepG2 viability (AID 624349; in the data active = parasite load remaining mostly below about 12%, no sharp cut-off; inactive = mostly above about 10%;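 also: 100% = mean of DMSO negative control wells on the same plate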); conditions: P. berghei liver stage in HepG2, luciferase luminescence, concentration not given here; parasite load remaining: stronger effect = lower value; viability: measured here: HepG2 viability without parasites
# [17] = kinase inhibitors against Plasmodium liver-stage infection, cell-based, known kinase inhibitor set, luminescence, hepatoma host viability (AID 624392); conditions: Plasmodium liver stage in hepatoma cells, luciferase luminescence, concentration not given here; liver cell % of control: measured here: host liver cell viability; parasite % of control: stronger effect = lower value;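 also: infected cells incubated roughly two days before readout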
smiles,measurement,setting,value
CCOC(=O)C1=C(C)NC(C)=C(C(=O)OC)C1c1cccc(Cl)c1Cl (stereo not given),inhibition,[1],-1% (inactive)
same,fluorescence ratio (interference),[2],1 (inactive)
same,nuclear beta-catenin stimulation,[3]; at 10 µM,35.8% (inactive)
same,nuclear beta-catenin stimulation,"[3]; stimulation, at 2 µM",7.4%
same,insulin secretion stimulation,[4],3.1% (inactive)
same,viability decrease,[5],113% (active)
same,tube area decrease,[6],58.1% (active)
same,GLP1 secretion stimulation,[7],5.3% (inactive)
same,inhibition of viability,[8],110% (active)
same,viability decrease (inhibition),[9],139% (active)
same,viability decrease (inhibition),[10],95.6% (active)
COc1ccc(CC2c3cc(OC)c(OC)cc3CC[N+]2(C)CCC(=O)OCCCCCOC(=O)CC[N+]2(C)CCc3cc(OC)c(OC)cc3C2Cc2ccc(OC)c(OC)c2)cc1OC (stereo not given),fluorescence ratio,[11],1.03 (inactive)
same,inhibition,[12],-1.09% (inactive)
same,inhibition,[13],1.97% (inactive)
same,fluorescence ratio,[14],1.02 (inactive)
same,outcome,[15],inactive
same,nuclear beta-catenin stimulation,[3]; at 10 µM,21.5% (inactive)
same,nuclear beta-catenin stimulation,"[3]; stimulation, at 2 µM",0.3%
same,insulin secretion stimulation,[4],13.1% (inactive)
same,viability decrease,[5],65.7% (active)
same,tube area decrease,[6],44.4% (active)
same,GLP1 secretion stimulation,[7],-3% (inactive)
same,inhibition of viability,[8],6.9% (inactive)
same,viability decrease (inhibition),[9],81.7% (active)
same,viability decrease (inhibition),[10],51.9% (active)
CC[C@@]1(O)C(=O)OCc2c1cc1n(c2=O)Cc2cc3c(CN(C)C)c(O)ccc3nc2-1,fluorescence ratio,[11],1.05 (inactive)
same,inhibition,[12],1.98% (inactive)
same,inhibition,[13],3.75% (inactive)
same,fluorescence ratio,[14],1.02 (inactive)
same,z-score,[15],1.52 (inactive)
same,nuclear beta-catenin stimulation,[3]; at 10 µM,55.8% (active)
same,nuclear beta-catenin stimulation,"[3]; stimulation, at 2 µM",20.6%
same,insulin secretion stimulation,[4],0.5% (inactive)
same,viability decrease,[5],61.2% (active)
same,tube area decrease,[6],107% (active)
same,GLP1 secretion stimulation,[7],-4.3% (inactive)
same,inhibition of viability,[8],52.2% (active)
same,viability decrease (inhibition),[9],75% (active)
same,viability decrease (inhibition),[10],67.8% (active)
CN1CCN2c3ccccc3Cc3ccccc3C2C1 (stereo not given),parasite load remaining,[16],78.7% (inactive) and 106% (inactive) and 104% (inactive)
same,inhibition,[1],-3% (inactive)
same,fluorescence ratio (interference),[2],0.9 (inactive)
same,nuclear beta-catenin stimulation,[3]; at 10 µM,0.3% (inactive)
same,nuclear beta-catenin stimulation,"[3]; stimulation, at 2 µM",-0.9%
same,insulin secretion stimulation,[4],43.4% (active)
same,viability decrease,[5],6.5% (inactive)
same,tube area decrease,[6],26.3% (inactive)
same,GLP1 secretion stimulation,[7],3.1% (inactive)
same,inhibition of viability,[8],20.5% (inactive)
same,viability decrease (inhibition),[9],76% (active)
same,viability decrease (inhibition),[10],6.6% (inactive)
CCc1c2c(nc3ccc(OC(=O)N4CCC(N5CCCCC5)CC4)cc13)-c1cc3c(c(=O)n1C2)COC(=O)[C@]3(O)CC,parasite load remaining,[16],136% (inactive) and 106% (inactive)
same,viability,[16],95.2% and 90.6%
same,z-score,[15],-0.00941 (inactive)
same,nuclear beta-catenin stimulation,[3]; at 10 µM,11.6% (inactive)
same,nuclear beta-catenin stimulation,"[3]; stimulation, at 2 µM",1.5%
same,insulin secretion stimulation,[4],-1.1% (inactive)
same,viability decrease,[5],67.4% (active)
same,tube area decrease,[6],97.9% (active)
same,GLP1 secretion stimulation,[7],24% (active)
same,inhibition of viability,[8],50.8% (active)
same,viability decrease (inhibition),[9],21.7% (inactive)
same,viability decrease (inhibition),[10],8.7% (inactive)
COc1cc2c(N3CCN(C(=O)Nc4ccc(OC(C)C)cc4)CC3)ncnc2cc1OCCCN1CCCCC1,liver cell % of control,[17],61.6% and 84.6% and 95.9%
same,parasite % of control,[17],32.5% (inactive) and 57.6% (inactive) and 55.2% (inactive)
same,nuclear beta-catenin stimulation,[3]; at 10 µM,1.7% (inactive)
same,nuclear beta-catenin stimulation,"[3]; stimulation, at 2 µM",-1.8%
same,insulin secretion stimulation,[4],7% (inactive)
same,viability decrease,[5],75.1% (active)
same,tube area decrease,[6],11% (inactive)
same,GLP1 secretion stimulation,[7],11.5% (inactive)
same,inhibition of viability,[8],93.9% (active)
same,viability decrease (inhibition),[9],38.5% (inactive)
same,viability decrease (inhibition),[10],10.1% (inactive)
COc1cc(C)c(Cc2cnc(N)nc2N)cc1OC,parasite load remaining,[16],28% (inactive)
same,viability,[16],73.1%
same,fluorescence ratio,[11],1.02 (inactive)
same,inhibition,[12],1.98% (inactive)
same,inhibition,[13],2.21% (inactive)
same,fluorescence ratio,[14],0.95 (inactive)
same,z-score,[15],-0.323 (inactive)
same,nuclear beta-catenin stimulation,[3]; at 10 µM,-0.5% (inactive)
same,nuclear beta-catenin stimulation,"[3]; stimulation, at 2 µM",0.4%
same,insulin secretion stimulation,[4],1.7% (inactive)
same,viability decrease,[5],-7.75% (inactive)
same,tube area decrease,[6],11.1% (inactive)
same,GLP1 secretion stimulation,[7],0.8% (inactive)
same,inhibition of viability,[8],6.8% (inactive)
same,viability decrease (inhibition),[9],11.5% (inactive)
same,viability decrease (inhibition),[10],-5.75% (inactive)
Cc1nccn1CC1CCc2c(c3ccccc3n2C)C1=O (stereo not given),fluorescence ratio,[11],0.99 (inactive) and 1.12 (inactive)
same,inhibition,[12],0.4% (inactive) and -4.09% (inactive)
same,inhibition,[13],3.75% (inactive) and 1.05% (inactive)
same,fluorescence ratio,[14],0.97 (inactive) and 1.02 (inactive)
same,z-score,[15],-0.188 (inactive)
same,nuclear beta-catenin stimulation,[3]; at 10 µM,-0.2% (inactive)
same,nuclear beta-catenin stimulation,"[3]; stimulation, at 2 µM",1.9%
same,insulin secretion stimulation,[4],-1.6% (inactive)
same,viability decrease,[5],-7% (inactive)
same,tube area decrease,[6],1.5% (inactive)
same,GLP1 secretion stimulation,[7],-1.9% (inactive)
same,inhibition of viability,[8],24.8% (inactive)
same,viability decrease (inhibition),[9],-3.2% (inactive)
same,viability decrease (inhibition),[10],-8% (inactive)
Cc1cnc(NC(=O)C2=C(O)c3ccccc3S(=O)(=O)N2C)s1,inhibition,[1],-4% (inactive)
same,fluorescence ratio (interference),[2],1 (inactive)
same,nuclear beta-catenin stimulation,[3]; at 10 µM,2% (inactive)
same,nuclear beta-catenin stimulation,"[3]; stimulation, at 2 µM",-0.5%
same,insulin secretion stimulation,[4],-1% (inactive)
same,viability decrease,[5],-14.6% (inactive)
same,tube area decrease,[6],-8.1% (inactive)
same,GLP1 secretion stimulation,[7],-2.4% (inactive)
same,inhibition of viability,[8],19.1% (inactive)
same,viability decrease (inhibition),[9],23.9% (inactive)
same,viability decrease (inhibition),[10],4.7% (active)
